Source: PubChem BioAssay (NCI)
The panel holds about 79,000 compounds, 15% with a hit somewhere; the sample as a whole holds those more often. Calls of active or inactive are those of the source. No stated cut-off is given here; in the data, active means growth inhibition above about 70%; inactive means the rest. Where a SMILES comes first, the peptide text is derived from it. [ ]: non-standard residue; d: D form. ξ: configuration not given here. ξPhe(4-N(CH2CH2Cl)2) = NC(Cc1ccc(N(CCCl)CCCl)cc1)C(=O)O; Aad = N[CH](CCCC(=O)O)C(=O)O

Assay: NCI Yeast Anticancer Drug Screen. Data for the rad50 strain (AID 155);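 further: 0% = growth of vehicle-only cultures of the same strain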
Conditions: S. cerevisiae rad50 strain growth inhibition; at 50.0 µM; stronger effect = higher value
Description: Growth inhibition of yeast strains with defined genetic alterations is measured as a screen for potential anti-cancer activity. Selected strains with alterations in DNA damage repair or cell cycle control were exposed to compounds and growth inhibition was measured relative to vehicle treated controls. The strain used in this assay is rad50

Row | Structure (SMILES) | growth inhibition
1 | N#CC(C#N)=Cc1ccccc1[N+](=O)[O-] | 41.9% (inactive)
2 | [CH3][Sn]1([CH3])[O]C(=O)C(=O)[O]1 | 12.2% (inactive)
3 | NC1C(=O)NC(=O)NC1=O | 4.2% (inactive)
4 | O=S(=O)(O)c1ccc(Cl)cc1 | -0.45% (inactive)
5 | O=[N+]([O-])c1cccc2cccnc12 | -11.4% (inactive)
6 | Clc1ccc(C(c2ccc(Cl)cc2)c2ccccn2)cc1 | 98.5% (active)
7 | O=S(=O)(O)C(Br)(Br)Br | 29.4% (inactive)
8 | Nc1ccccc1Nc1ccccc1C(=O)[O-].Nc1ccccc1Nc1ccccc1C(=O)[O-].[Cu+2] | -3.5% (inactive)
9 | COc1ccc(CC[N+](C)(C)C)cc1 | -3.85% (inactive)
10 | Nc1cc([N+](=O)[O-])cc([N+](=O)[O-])c1 | -6.6% (inactive)
11 | Cc1c([As](=O)(O)O)ccc2nc3c(C)c([As](=O)(O)O)ccc3nc12 | 24.5% (inactive)
12 | O=C(Nc1c(O)[nH]c(=S)[nH]c1=O)c1ccccn1 | 6.95% (inactive)
13 | COc1ccc2ccc([Se]c3ccc4ccc(OC)cc4c3)cc2c1 | -1.25% (inactive)
14 | CC(C)(O)OC1COC(C2CS2)C1O (stereo not given) | 18.1% (inactive)
15 | CCN(CC)CCn1c(=O)c2ccccc2n(CCN(CC)CC)c1=O | 19.6% (inactive)
16 | CCCCCCCCCNP(=O)(OCc1ccccc1)N(CCCl)CCCl (stereo not given) | 55.5% (inactive)
17 | COC(=O)C1C(OC(=O)c2ccccc2)CC2CCC1N2C(N)=O (stereo not given) | -12.6% (inactive)
18 | ClCCN(CCCl)c1ccc2c(c1)Cc1cc(Br)ccc1-2 | 15% (inactive)
19 | COc1cc2cc(c1Cl)N(C)C(=O)CC(OC(=O)C(C)C)C1(C)OC1C(C)C1CC(O)(NC(=O)O1)C(OC)/C=C/C=C(C)C2 (stereo not given) | -15.9% (inactive)
20 | CN1C(=O)C(=CN(C)c2ccccc2)C(=O)N(C)C1=O | 13.2% (inactive)

Row | Structure (SMILES) | growth inhibition
21 | CC(=O)CCC(=O)O.[Ni] | -37.5% (inactive)
22 | C/C(=N\N=C(N)N)C(CN(C)C)C(c1ccccc1)c1c(O)c2ccccc2oc1=O (stereo not given) | 25.6% (inactive)
23 | CC1=C(C)C(=O)O[C@@H]([C@](C)(O)[C@]2(O)CC[C@@]3(O)[C@@H]4C[C@H]5O[C@]56CC=CC(=O)[C@]6(C)[C@H]4CC[C@]23C)C1 | 45.1% (inactive)
24 | N[C@@H](Cc1ccc2oc3cc(=O)c4ccccc4c-3nc2c1)C(=O)O | 26% (inactive)
25 | [C-]#[O+].[C-]#[O+].[C-]#[O+].[C-]#[O+].[Cr].c1ccc([As](CC[As](c2ccccc2)c2ccccc2)c2ccccc2)cc1 | 22.9% (inactive)
26 | CCOC(=O)C(Cc1ccc(N(CCCl)CCCl)cc1)NC(=O)C(CCC(=O)O)NC(=O)C(Cc1ccc(O)cc1)NC(=O)C(CCCC(=O)O)NC(=O)C(N)Cc1ccc(O)cc1 (stereo not given) (H-Y[Aad]YE[ξPhe(4-N(CH2CH2Cl)2)]-OEt; configuration not given here) | 7.7% (inactive)
27 | CCCCOCN(CCc1ccccc1)COCCCC | 15.7% (inactive)
28 | OCCNC1CCCCC1 | 5.15% (inactive)
29 | COc1ccc2[nH]cc(CCN(C)C)c2c1 | 4.8% (inactive)
30 | N=C(N)n1cc(/C=N/N=C(N)N)cn1 | -4.4% (inactive)
31 | NC(=O)c1cc(N(CCBr)CCBr)c([N+](=O)[O-])cc1[N+](=O)[O-] | 17.6% (inactive)
32 | CCOP(=O)(OCC)SC=C(Cl)Cl | -12.9% (inactive)
33 | CCC1CC[Si](C)(C)CC12C(=O)NC(=O)NC2=O (stereo not given) | 0.85% (inactive)
34 | O=C(c1ccc(Cl)cc1)N1CCOCC1 | -4.45% (inactive)
35 | O=C(CCN1CC=C(c2ccccc2)CC1)c1ccc(F)cc1 | 76.5% (active)
36 | O=C(O)C1C2c3ccccc3C(c3ccccc32)C1C(=O)NCC1CC1 (stereo not given) | 51.5% (inactive)
37 | CC1=CP(=O)(OC(C)C)CC(C)=C1Cl (stereo not given) | 33.7% (inactive)
38 | c1c2c(cc3c1OCO3)-c1cc3ccc4c(c3c[n+]1CC2)OCO4 | 9.2% (inactive)
39 | O=C(O)c1ccc(=O)[nH]c1 | 25.6% (inactive)
40 | C[C@]12CCC(=O)C[C@@H]1CC[C@@H]1[C@@H]2CC[C@]2(C)[C@@H](OC(=O)N(CCCl)N=O)CC[C@@H]12 | 36.8% (inactive)
